Compound activity (PubChem)
HT1080 IDH1KD tx: toxicity to HT-1080 IDH1 knockdown cells (counter line) | HT-1080 IDH1 knockdown viability, ATP luminescence, 48 h | Potency, µM (top dose mostly 46.1 µM), actives largely listed as cytotoxic | 360,000 compounds, 2% hits
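Assay cells: HT-1080 with IDH1 knockdown, 750 per well, RPMI/5% FBS. Exposure: 48 h at 37 °C following 2 h pre-incubation. Read: CellTiter-Glo luminescence; fitted concentration-response, curve class assigned.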
KB-V1 MDR tox: kills drug-selected multidrug resistant KB-V1 cells; KB-V1 MDR cells viability, CellTiter-Glo, 72 h; Potency, µM (doses to about 46.1 µM), usual class: cytotoxic; 400,000 compounds, 3.4% hits; AID 1347076; further: nearly all actives have a fitted effect of over 60% in size
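KB-V1 cells (P-gp-expressing MDR subline of KB-3-1) in phenol-red-free DMEM with 10% FBS were exposed to library compounds over a concentration series for 72 h at 37 degrees C. Viability read by CellTiter-Glo luminescence; concentration-effect curves fitted after normalization.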
KB-3-1 tox: KB-3-1 parental cell cytotoxicity. KB-3-1 viability, CellTiter-Glo ATP luminescence, 72 h. Potency, µM (highest dose often 46.1 µM), hits mostly cytotoxic. 400,000 compounds, 1.4% hits. AID 1347075; further: nearly all actives have a fitted effect of over 60% in size
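Multi-concentration cytotoxicity screen in KB-3-1 cells grown in DMEM lacking phenol red with 10% FBS. After 72 h at 37 °C with compound, ATP-dependent luminescence was recorded.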
HT1080NT lethal: kills 2HG-producing HT-1080-NT fibrosarcoma cells | AID 686970 | 360,000 compounds, 1.6% hits | Potency, µM (titrated, usually from 46.1 µM), hits mostly cytotoxic | HT-1080-NT fibrosarcoma viability, CellTiter-Glo ATP luminescence, 48 h;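 further: NT is the 2HG producing partner of a matched IDH1 knockdown line; nearly all actives have a fitted effect of over 55% in size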
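Viability of the 2HG-overproducing fibrosarcoma line after 48 hours of compound exposure at 37 degrees C was determined by luminescence with CellTiter-Glo, and concentration-effect curves were then fitted and categorized.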
DT40 TDP1 no CPT: qHTS for Inhibitors of human tyrosyl-DNA phosphodiesterase 1 (TDP1): qHTS in cells in absence of CPT; DT40 Tdp1-/- hTDP1 cells, no CPT, ATP luminescence, 48 h; Potency, µM (series often up to 46.2 µM), usual class: inhibitors; 420,000 compounds, 15% hits; AID 686978, 2013; further: nearly all actives have a fitted effect of over 55% in size
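Chicken DT40 Tdp1-/- cells complemented with human TDP1, screened without camptothecin (DMSO vehicle only), 400 cells/well. Compounds pin-transferred, cells incubated at 37 °C for at least 48 hr. Growth read as ATP-dependent luminescence (CellTiter-Glo, 30 min at RT).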
TDP1 cell CPT: DT40-hTDP1 cell growth loss with CPT | chicken DT40 Tdp1-/-;hTDP1 cells + 20 nM CPT, ATP luminescence, 48 h | Potency, µM (series often up to 46.2 µM), usual class: inhibitors | 420,000 compounds, 12% hits | AID 686979; further: nearly all actives have a fitted effect of over 55% in size
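Chicken DT40 Tdp1-/- cells complemented with human TDP1, 400 cells/well, exposed to compounds plus 20 nM camptothecin for at least 48 h at 37 C; viability read as ATP content by CellTiter-Glo luminescence.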
Hits are given with their value; i = inactive; ? = inconclusive; nt = no result given; ! = a repeat was not active; [ ] = another dose, or the depositor's remark. An excerpt weighted towards active compounds, which were near 19% of everything screened. The call rests on the fitted dose curve; in most records, active means well fitted curve in the direction sought with a large enough effect; inconclusive means small, poorly fitted or top-dose-only effect, or another doubt; inactive means no such curve, though single readings can be large; an effect the other way counts as inactive or inconclusive.

SMILES | HT1080 IDH1KD tx | KB-V1 MDR tox | KB-3-1 tox | HT1080NT lethal | DT40 TDP1 no CPT | TDP1 cell CPT
COc1cccc(NC(=S)NN=C2CCCCCC2)c1 | i | i | i | i | 5.17µM | 3.66µM
CCOc1ccc(NC(=O)C2CSC(c3ccncc3)=N2)cc1 (stereo unspecified) | i | i | i | i | ? | 23.1µM
O=C(CSc1nc(-c2ccco2)cc(C(F)(F)F)n1)Nc1ccc2c(c1)CCC2 | ? | ? | i | i | ? | ?
CC(C)Cc1nc2sc3c(c2c(=O)n1N)CC(C)(C)OC3 | i | i | i | i | 10.3µM | 18.4µM
CCOc1ccc(N(CC(=O)N/N=C/c2ccccn2)S(=O)(=O)c2ccc(Cl)cc2)cc1 | ? | i | i | ? | 20.6µM | ?
CCOC(=O)Cn1c(CN2CCN(C(=O)c3ccco3)CC2)nc2c1c(=O)n(C)c(=O)n2C | i | i | i | i | i | i
CCOc1cc(-c2nc(-c3ccccc3OC)no2)cc(OCC)c1OCC | i | i | i | i | 29µM | ?
COc1ccc(C(=O)Nc2ccc(C)c(S(=O)(=O)N3CCOCC3)c2)cc1S(=O)(=O)N1CCCC1 | i | i | i | i | ? | 20.6µM
O=C(CCN=C1NS(=O)(=O)c2ccccc21)Nc1ccc(F)cc1Cl | i | i | i | i | i | i
CCCCCCN1C[C@@H](O)[C@H](n2cc(C3CC3)nn2)C[C@@H]1c1ccc(OC)cc1 | i | i | i | i | ? | ?
CCN1CCc2c(sc(NC(=O)c3ccc(S(=O)(=O)N4CCOCC4)cc3)c2C(N)=O)C1 | i | i | i | i | ? | ?
COc1cc(-c2nc(SCC(=O)Nc3ccc(C)cc3)c(-c3ccc(F)cc3)[nH]2)cc(OC)c1OC | nt | nt | nt | nt | 15µM | ?
C/C1=C/CC(C)(C)/C=C/C/C(C)=C/CC1 | nt | nt | nt | nt | i | i
CCCC(=O)Nc1ccc(C(=O)COC(=O)c2cc(C)oc2C)cc1 | i | i | i | i | i | i
COc1ccc(-c2noc(CN(C(=O)c3ccc(C)cc3C)C(C)C)n2)cc1 | nt | i | ? | nt | 14.6µM | 23.1µM
Cc1cccnc1Nc1ncnc(N)c1[N+](=O)[O-] | ? | i | i | i | i | i
Fc1ccc2ncc3c(-c4ccccc4)n[nH]c3c2c1 | nt | i | i | nt | i | i
CCOc1ccccc1C(=O)Nc1ccsc1C(=O)OC | ? | 7.3µM | 5.8µM | ? | 3.7µM | 4.1µM
O=C(Nc1ccc(CN2CCOCC2)cc1)c1cc(Br)ccc1Cl | i | i | i | i | ? | i
O=C(COc1ccc(S(=O)(=O)NC2CCCCC2)cc1Cl)N1CCN(c2ccccc2)CC1 | ? | 5.8µM | i | i | ? | ?
CCCCS(=O)(=O)NC1=NCN(CCOC(=O)c2ccccc2)CN1 | i | i | i | i | i | i
O=C1NC[C@@H](CCCCN2CCN(Cc3ccccc3)C(=O)C2=O)N(CC2CCCCC2)C1=O | i | ? | i | i | i | i
CCOc1ccc(-c2nc3c(C#N)c[nH]n3c2NC2CCCC2)cc1 | nt | i | i | nt | 16µM | 10µM
C[C@H](CO)N1C[C@H](C)[C@@H](CN(C)C(=O)NC2CCCCC2)Oc2ccc(NS(=O)(=O)c3ccccc3)cc2C1=O | i | i | i | i | i | i
Cc1ccc(-c2nc3c4ccccc4ccn3c2CC2CCCCC2)cc1 | i | i | i | i | i | ?
SMILES | HT1080 IDH1KD tx | KB-V1 MDR tox | KB-3-1 tox | HT1080NT lethal | DT40 TDP1 no CPT | TDP1 cell CPT
COc1ccc(S(=O)(=O)N2CCOCC2)cc1NC(=O)CSc1nnc2c(n1)[nH]c1ccccc12 | i | i | i | i | ? | ?
O=C(NCc1cccnc1)C1c2ccccc2C(=O)N1C1CCCC1 (stereo unspecified) | i | ? | i | i | i | i
CCOC(=O)Cc1ccc(Nc2nc3cc(-c4sccc4C)sc3c(=O)n2C)cc1 | 4.6µM | 15µM | 10µM | 8.2µM | 3.7µM | 2.9µM
Cn1c(=O)c(NC2CCCCC2)c2c3c(cccc31)C(=O)c1ccccc1-2 | i | i | i | i | ? | ?
Cc1ccc(S(=O)(=O)Nc2ccnc3ccccc23)cc1 | i | i | i | i | 21µM | ?
CCOc1ccccc1NC(=O)c1c(NCc2cccs2)sc2c1CCCCC2 | nt | i | i | nt | 20.6µM | ?
COc1ccc(O)c(/C=N/NC(=O)CSc2nnc(C)n2-c2ccccc2)c1 | ? | i | ? | ? | 18.4µM | 16.4µM
O=S(=O)(NC1CC2CCC1C2)c1ccc(Br)cc1 (stereo unspecified) | i | i | ? | i | i | i
COc1ccc(-c2ccc3ccccc3n2)cc1OC | i | ? | i | i | ? | i
COc1cccc(C(=O)Nc2nnc(S(=O)(=O)N(C)Cc3ccccc3)s2)c1 | i | i | i | i | i | ?
COc1ccc(C2=NOC(C(=O)NCc3ccc(F)cc3)C2)cc1OC (stereo unspecified) | 1.1µM | 0.52µM | i | 1.3µM | 5.8µM | 5.8µM
